aSyn UTR act: Activators via SNCA 5'UTR binding, MLPCN; AID 1814; alpha-synuclein 5'UTR reporter, activators screen; activity score, % (tested at 7.5 µM), hits read low; 300,000 tested, 7.1% active; in the data active = activity score below about -60%
Large screens that a line does not name were inactive. The list is a sample of the results.

Cc1cc(N2CCCCC2)nc(SCC(=O)c2ccccc2)n1	aSyn UTR act -119
Cc1ccc(C)n1-c1ccc(C(=O)Nc2ccccc2F)cc1	aSyn UTR act -157.2
N#Cc1cc(C#N)c(N2CCN(c3cccc(Cl)n3)CC2)nc1N	aSyn UTR act -85
Cc1cc(C)c(-c2csc(NC(=O)/C=C/c3cccs3)n2)c(C)c1	none
Cc1ccc(-c2ccc(SCC(=O)Nc3ccc4c(c3)OCCO4)nn2)cc1	aSyn UTR act -97.8
CCSc1nnc2nc3[nH]c4c(C)cccc4c3nn12	aSyn UTR act -147
O=C(C#Cc1ccccc1)NCc1ccccc1F	aSyn UTR act -70
O=C1CCCCCN1Cc1nnc(SCc2nc3ccccc3s2)n1-c1ccccn1	aSyn UTR act -109
Cc1nc(-c2ccccc2)sc1-c1ccnn1C	aSyn UTR act -111
Cc1cccc(Nc2nc(N)nc(CSc3nccn3C)n2)c1	aSyn UTR act -99
O=[N+]([O-])c1ccc(O)c(C2=NNC(c3ccccc3F)C2)c1 (stereo unspecified)	aSyn UTR act -122.4
COc1cccc(/C=C/C(=O)OC(C)C(=O)Nc2c(C)n(C)n(-c3ccccc3)c2=O)c1 (stereo unspecified)	aSyn UTR act -112
Cc1ccc(-c2nc(NCCN3CCOCC3)c3ccccc3n2)cc1	aSyn UTR act -138
C/C(=N/N1CCN(c2ccccc2)CC1)c1cccc([N+](=O)[O-])c1	aSyn UTR act -70
Cc1cnc(NC(=O)COc2ccccc2)s1	aSyn UTR act -142.4
Clc1ccc2nc(-c3ccc(Cl)nc3)[nH]c2c1	aSyn UTR act -293
Cc1ccc(C(=O)Nc2ccnc(-c3cccnc3)n2)cc1	aSyn UTR act -269
OC[C@H]1O[C@@H](n2cnc3c(Nc4ccccc4)ncnc32)[C@H](O)[C@@H]1O	aSyn UTR act -79
COc1ccc(-c2cc(COc3ccccc3)on2)cc1	aSyn UTR act -132
COc1cccc(OCc2cc(C(=O)N(C)Cc3nc(C)cs3)no2)c1	aSyn UTR act -112
S=c1[nH]nc(-c2ccn[nH]2)n1-c1ccccc1Cl	aSyn UTR act -85.9
COc1ccc(NC(=O)c2cc3ccccc3oc2=O)c(OC)c1	aSyn UTR act -113
CN(C)c1ccc(/C=N/NC(=O)c2cc(-c3ccc4c(c3)OCO4)n[nH]2)cc1	aSyn UTR act -137
Cc1ccc(Nc2ncnc3ccccc23)cc1	aSyn UTR act -114
Cc1ccc(NC2=C(Cl)C(=O)OC2OC(C)C)c(C)c1 (stereo unspecified)	none
Cc1[nH]c2ccccc2c1N=Nc1cccc(C(=O)O)c1	aSyn UTR act -96.0
COc1ccc(-c2cc3nc(C)cc(C)n3n2)cc1	aSyn UTR act -183
Cc1ccc(N=Nc2c(C)[nH]n(C(N)=S)c2=O)cc1	aSyn UTR act -116
c1ccc(Nc2scc(-c3ccccc3)[n+]2Cc2ccco2)cc1	aSyn UTR act -222
O=C1C=C(N2CCOCC2)c2ccccc2C1=O	none
CC(C)(C)C(=O)Nc1nnc(SCc2cccc(F)c2)s1	aSyn UTR act -174
Cc1ccc(C(=O)CSc2nnc(C(C)C)n2C)cc1C	aSyn UTR act -75
COc1ccc(Cc2nc(-c3cccc(C)c3)no2)cc1	aSyn UTR act -102
COCC(C)n1c(C)cc(C(=O)CSc2nnnn2-c2ccc(O)cc2)c1C (stereo unspecified)	aSyn UTR act -81.6
COCCCNC(=O)COc1ccc(Br)cc1Cl	aSyn UTR act -146
CN(C(=O)c1cc(-c2ccc3c(c2)OCO3)on1)c1ccccc1	aSyn UTR act -166.5
O=C(/C=C/c1ccco1)NC(=S)Nc1ccccc1	aSyn UTR act -104
N#Cc1ccc(-c2ccc(Cl)cc2)nc1SCC(=O)c1cccc(Cl)c1	aSyn UTR act -81.5
COc1ccc(OCc2cc(C(=O)NCc3nc(C)cs3)no2)c(Cl)c1	aSyn UTR act -94
O=C(N/N=C/c1ccccc1[N+](=O)[O-])c1ccc2nc[nH]c2c1	aSyn UTR act -112.8
COc1ccc(-c2cc(C(=O)NCC(c3ccccc3)N(C)C)c3ccccc3n2)cc1OC (stereo unspecified)	aSyn UTR act -68
Nc1nonc1-n1nnc(C(=O)N/N=C/c2ccc(OCc3ccccc3F)cc2)c1CN1CCCCC1	aSyn UTR act -111
Cc1cc(NC(=O)C2CCCCC2)ncc1NC(=O)c1ccccn1	aSyn UTR act -73
NNC(=O)c1nn(-c2ccccc2)cc1O	none
Cc1cc(C)n(-c2nc(-c3ccc(Cl)cc3)cs2)n1	aSyn UTR act -93
N#Cc1ccc(OCc2noc(-c3ccsc3)n2)cc1	aSyn UTR act -81
Cc1cc(-c2ccccc2)nc(N/N=C/c2ccco2)n1	aSyn UTR act -126
Fc1cccc(Cl)c1CSc1nnc(-c2ccncc2)o1	aSyn UTR act -109
Cn1nc(-c2ccc(N3CCCCC3)c(NC(=O)c3ccco3)c2)c2ccccc2c1=O	none
O=C(NC(=S)Nc1ccccc1)c1ccc(-c2ccccc2)cc1	aSyn UTR act -101.8
COc1cccc(CNc2ncc(Br)cc2Br)c1O	aSyn UTR act -125
Cc1ccsc1C(=O)NN=C1CCCCCC1	aSyn UTR act -127.5
Cn1c(=Nc2ccccc2)sc2ccccc21	aSyn UTR act -77
Cc1ccc(OCC(=O)Nc2ccon2)c([N+](=O)[O-])c1	aSyn UTR act -91
O=C(Nc1cccc(F)c1)Nc1ccc2c(c1)OCO2	aSyn UTR act -99
COc1ccc(/C=C2\SC(=O)N(CCNC(=O)Cn3cnnn3)C2=O)cc1	aSyn UTR act -187
Fc1ccc(OCc2nnc(-c3ccccc3Br)o2)c(Cl)c1	aSyn UTR act -151.4
COc1ccccc1-c1nc(COc2ccc(Cl)cc2Cl)no1	aSyn UTR act -204
COc1ccc2[nH]c3c(NCc4ccco4)ncnc3c2c1	aSyn UTR act -112.6
Cc1ccc(C(=O)N/C(=C\c2ccc(-c3ccc(Cl)cc3)o2)C(=O)NCCCN(C)C)cc1	none
O=C(c1ccccc1)c1c[nH]c2cc3c(cc2c1=O)OCCO3	aSyn UTR act -67.1
O=C(Nc1ccc(N2CCN(C(=O)c3ccc(Cl)cc3)CC2)cc1)c1ccc([N+](=O)[O-])o1	none
Nc1c(C(=O)N/N=C/c2ccccc2)cnn1-c1ccccc1	aSyn UTR act -108
CCOC(=O)c1c(-c2ccc(-c3ccccc3)cc2)csc1NC(=O)CNCCN(C)C	none
COC(=O)/C(=C1/Oc2ccc(C)cc2S1)C(F)(F)F	aSyn UTR act -152
O=[N+]([O-])c1ccc(N2CCN(c3ccccc3)CC2)cc1	aSyn UTR act -80
CCSc1n[nH]c(=S)s1	aSyn UTR act -89
S=C(Nc1ccc(Cl)cc1)NC1CCCCC1	aSyn UTR act -73
CC(C)(C)C1CCc2onc(C(=O)Nc3cccc(O)c3)c2C1 (stereo unspecified)	aSyn UTR act -92
CC(=O)Nc1ccc(Nc2nc(C)c([N+](=O)[O-])c(N(C)c3ccccc3)n2)cc1	none
C=CCn1c(N/N=C/c2ccc(O)cc2)nc2ccccc2c1=O	aSyn UTR act -134.5
CCOC(=O)N1CCN(C(=O)CSCc2ccccc2)CC1	aSyn UTR act -83
CCc1ccc(N=c2c([N+](=O)[O-])nn(-c3ccccc3)n2O)cc1	aSyn UTR act -88
O=C(CN1C(=O)c2ccccc2S1(=O)=O)c1ccc(Cl)cc1Cl	none
